Among all 290,000 compounds or so, about 3,000 (1%) were called active. Many of the other results were omitted from the sample, so actives are more common in it than they were. Unmarked numbers belong to inactive results. Rule as the data show it: active = inhibition mostly above about 36% (no sharp cut-off); inactive = mostly below about 34%.
Assay: inhibition of NOD1-driven NF-kB reporter – cell-based, luminescence, uHTS, primary screen (AID 1578);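 also: HEK-293T reporter cells stimulated with the NOD1 agonist gamma-tri-DAP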
Settings: NOD1-driven NF-kB luciferase reporter cells, at 4 µM, hits give high values

Q: For `C=CCOc1ccc(C(=O)/C=C2/C(=O)Nc3ccccc32)cc1`, which inhibition is on record?
A: 1.1%

Q: For `CCN1CCN(c2nc3ccccc3nc2C(C#N)C(=O)OC2CCCCC2)CC1` (centres undefined), which inhibition is on record?
A: 81.8% (active)

Q: For `Clc1nc(-c2cccnc2)nc2scc(-c3ccccc3)c12`, which inhibition is on record?
A: -5%

Q: Which inhibition does the source give for `Cc1ccc(C)c(C(=O)CN2C(=O)c3ccccc3S2(=O)=O)c1` here?
A: 9.1%

Q: For `CCN(CC)C(=O)CSC(Nc1ccc(F)cc1)=C(C#N)C#N`, which inhibition is on record?
A: 4.2%

Q: With `COc1cc(/C=N/O)ccc1OCc1ccc(Cl)cc1` as the compound, how does the inhibition read?
A: -6.6%

Q: Which inhibition does the source give for `CCOC(=O)c1c(C)[nH]c(C2=NNC(=Nc3ccc(OCC)cc3)SC2)c1C` here?
A: -31.6%

Q: For `Cn1c(=O)c2c(nc(SCc3ccccc3F)n2C)n(C)c1=O`, which inhibition is on record?
A: 24%

Q: With `CCCc1cc(-c2n[nH]c(=S)n2-c2cccc(C)c2)cs1` as the compound, how does the inhibition read?
A: -9.6%

Q: With `COc1ccc(C(=O)/C=C/C(=O)N(CC(=O)NC2CCCCC2)CC2CCCO2)c(O)c1` (centres undefined) as the compound, how does the inhibition read?
A: 68.4% (active)

Q: For `Cc1ccccc1OCC(=O)Nc1ccc2[nH]ncc2c1`, which inhibition is on record?
A: -17.7%

Q: For `COc1ccccc1/C=C/C(=O)c1ccccc1`, which inhibition is on record?
A: -6.9%

Q: Which inhibition does the source give for `CCOC(=O)C1CCCN(C(=O)CCCn2nnnc2CN2CCC(C)CC2)C1` (centres undefined) here?
A: -6.9%

Q: For `Fc1ccccc1/C=N/NC(=S)Nc1ccc(Cl)cc1Cl`, which inhibition is on record?
A: -13.3%

Q: Which inhibition does the source give for `CCSC(=S)c1c(C)[nH]n(-c2ccccc2)c1=O` here?
A: 1.7%

Q: For `Cc1[nH]n(-c2ccccc2)c(=S)c1C=NCCCN=Cc1c(C)[nH]n(-c2ccccc2)c1=S`, which inhibition is on record?
A: 88.7% (active)

Q: For `Cc1oncc1C(=O)N1CCCC(CO)(Cc2ccc(F)cc2F)C1` (centres undefined), which inhibition is on record?
A: -6.9%

Q: With `COc1ccccc1OCc1ccc(C(=O)N2CCOCC2)o1` as the compound, how does the inhibition read?
A: -11%

Q: Which inhibition does the source give for `CC(C)C[C@H](NC(=O)N1CCn2c1nc1ccccc12)C(=O)N[C@@H](C(=O)O)c1ccccc1` here?
A: -6%

Q: For `Cc1cc(C2=NNC(=NC3CC3)SC2)c(C)n1Cc1ccco1`, which inhibition is on record?
A: 90.4% (active)

Q: For `COc1ccc(NC(=O)C2=C(C)NC(=S)NC2c2ccc(O)c(OC)c2)cc1` (centres undefined), which inhibition is on record?
A: -36.2%

Q: For `CCSC1=NN2CCS(=O)(=O)N=C2S1`, which inhibition is on record?
A: 44.5% (active)

Q: With `NC(=O)C(C(=O)/C=C/c1ccc(Cl)cc1)=C1SCCS1` as the compound, how does the inhibition read?
A: 60.5% (active)

Q: Which inhibition does the source give for `COc1ccc(-c2cn[nH]c2-c2ccc(OCc3ccccc3)cc2O)cc1OC` here?
A: 28.5%

Q: With `CCOCCCNC(=S)Nc1ccc2nc(N3CCOCC3)cc(C)c2c1` as the compound, how does the inhibition read?
A: -4%

Q: For `CCC(Oc1ccccc1OC)C(=O)N1CC(=O)Nc2ccccc21` (centres undefined), which inhibition is on record?
A: 29%

Q: For `COc1ccc(C(=O)C(CCCCC(CN(C)C)C(=O)c2ccc(OC)cc2)CN(C)C)cc1` (centres undefined), which inhibition is on record?
A: -6%

Q: Which inhibition does the source give for `COc1ccc(-n2c(Cc3cccn3C)nnc2SCC(=O)Nc2ccc(C)c(Cl)c2)cc1` here?
A: 75.8% (active)

Q: For `O=C(c1ccc(N2CCCC2)c([N+](=O)[O-])c1)N1CCN(c2ccccn2)CC1`, which inhibition is on record?
A: -8.1%

Q: Which inhibition does the source give for `Nc1c(N2CCN(c3ccccc3)CC2)c2ccccc2oc1=O` here?
A: 60.8% (active)

Q: With `CCOc1ccc(-n2c(-c3ccccc3)nnc2-c2ccccc2)cc1` as the compound, how does the inhibition read?
A: 8.2%

Q: Which inhibition does the source give for `Cc1ccccc1-c1nsc(SCC(=O)c2ccc(Cl)cc2)n1` here?
A: -4.8%

Q: For `COc1ccc(-c2c(-c3cc(OC)c(OC)c(OC)c3)noc2C)cn1`, which inhibition is on record?
A: -8.6%

Q: Which inhibition does the source give for `Cc1ccc(-c2c[n+]3c(n2-c2ccccc2)CCC3)cc1` here?
A: 25.4%

Q: Which inhibition does the source give for `Cc1ccc2nc(-c3ccc(O)c(O)c3)cn2c1` here?
A: -18.6%

Q: With `Clc1ccc(/C=C/c2ncc[nH]2)c(Cl)c1` as the compound, how does the inhibition read?
A: -2%

Q: With `CS(=O)(=O)c1nc(-c2ccc(F)cc2)cc(C(F)(F)F)n1` as the compound, how does the inhibition read?
A: 103% (active)

Q: Which inhibition does the source give for `C=CCNC(=S)N/N=C/c1ccc(-c2ccc(Br)cc2)o1` here?
A: -6.5%

Q: With `COc1cc(OC)c(NC2c3ccccc3C(=O)N2c2cc(C)ccn2)cc1Cl` (centres undefined) as the compound, how does the inhibition read?
A: -37.7%

Q: With `COc1cccc2c1OC1(C)CC2NC(=O)N1c1cccc(C(=O)N2CCN(c3ccccn3)CC2)c1` (centres undefined) as the compound, how does the inhibition read?
A: -17.8%

Q: Which inhibition does the source give for `COCCN(Cc1cc2cc(C)ccc2n2nnnc12)C(=S)Nc1cccc(C)c1` here?
A: 33.3%

Q: Which inhibition does the source give for `Cc1ccc(C(=O)c2oc3nc(C)cc(C)c3c2N)cc1` here?
A: -6.8%

Q: Which inhibition does the source give for `Cc1c(C)c2ccc(O)c(CN3CCCC3)c2oc1=O` here?
A: 15.3%

Q: With `O=C(NCC(=O)N(c1ccc(Cl)cc1)C(C(=O)NC1CCCC1)c1cccnc1)c1ccco1` (centres undefined) as the compound, how does the inhibition read?
A: 6%

Q: With `CCn1c(SC)nnc1-c1nnc(SC)n1CC` as the compound, how does the inhibition read?
A: -5.7%

Q: For `COCCC(=O)N1CCC(Oc2ccc(C(=O)N3C[C@H]4CC[C@H]3C4)cc2)CC1`, which inhibition is on record?
A: -33%

Q: Which inhibition does the source give for `CCOc1cc(CNc2ccccc2)cc(Br)c1OCC(=O)NC(C)(C)C` here?
A: 4.8%

Q: For `Cc1cc(C)c2nc3nc(C)c(C)cc3c(N)c2c1`, which inhibition is on record?
A: -27.3%

Q: For `COc1ccc(-c2nc(N3CCC(C)CC3)[nH]c(=O)c2C#N)cc1`, which inhibition is on record?
A: 73.1% (active)

Q: With `COc1ccc(Cl)cc1NC(=O)CCc1nnc2ccc(N3CCC4(CC3)OCCO4)nn12` as the compound, how does the inhibition read?
A: 10.7%

Q: For `CC(C)c1ccc(NC2CCCN(C(=O)c3ccc(N4CCOCC4)cc3)C2)cc1` (centres undefined), which inhibition is on record?
A: -4%

Q: Which inhibition does the source give for `COc1cc(S(=O)(=O)NCc2ccccc2)ccc1Br` here?
A: -7.9%

Q: With `CCOC(=O)C1=C(CSc2nc3ccccc3s2)NC(=O)NC1c1cccc([N+](=O)[O-])c1` (centres undefined) as the compound, how does the inhibition read?
A: 32.6%

Q: Which inhibition does the source give for `O=C(Nc1nc2c(F)cccc2s1)c1ccc([N+](=O)[O-])o1` here?
A: 7.3%

Q: Which inhibition does the source give for `Cn1cnc([N+](=O)[O-])c1Sc1nnc(-c2cccnc2)n1C` here?
A: -5.6%

Q: With `Cc1ccc2[nH]cc(C(=O)CN3CCN(c4ccccn4)CC3)c2c1` as the compound, how does the inhibition read?
A: -23%

Q: For `COc1ccccc1C(=O)N1CCN(c2cccc(Cl)c2)CC1`, which inhibition is on record?
A: 33.8%

Q: With `Cn1nnc(NC(=O)c2ccc([N+](=O)[O-])cc2Cl)n1` as the compound, how does the inhibition read?
A: 11.3%

Q: With `CC(Sc1nc(-c2ccccc2)cc(C(F)(F)F)n1)C(=O)N1CCCC1` (centres undefined) as the compound, how does the inhibition read?
A: -30.7%

Q: With `Cn1c(Cl)cnc1C1CC(=O)c2cc(Cl)ccc2O1` (centres undefined) as the compound, how does the inhibition read?
A: 76.3% (active)

Q: Which inhibition does the source give for `CCOCCOC(=O)Cn1cnc2scc(-c3ccc(C)cc3)c2c1=O` here?
A: -15.2%

Q: Which inhibition does the source give for `Cc1ccc(C)c(SCC(=O)NNC(=O)c2ccccc2)c1` here?
A: -14.3%

Q: For `Oc1c(Br)cc(/C=N/NC(=S)NCc2ccco2)cc1Br`, which inhibition is on record?
A: 15%

Q: With `Cc1ccc(N2CCC(N3CCN(C4CCCCC4)C(CCO)C3)CC2)cc1` (centres undefined) as the compound, how does the inhibition read?
A: -17.5%

Source: PubChem BioAssay AID1578 (Sanford-Burnham Center for Chemical Genomics, 2009)
